High-throughput results from PubChem BioAssay.
In the library only some 2.2% were active in any assay of this set; here they are far more common.
EBNA-1 inh: EBNA-1 DNA-binding inhibitors, primary screen, biochemical, fluorescence polarization | inhibition, % at 14.8 µM | actives 0.34% (n = 300,000) | AID 1950, 2009; in the data active means inhibition above about 28%
PolyA inh: polyadenylation inhibitors in yeast reporter cells, primary screen, luminescence, S. cerevisiae | S. cerevisiae SKY197-pL101 polyadenylation reporter, beta-gal luminescence; efflux-impaired pdr1/pdr3 knockout yeast; score 100 = 6 SD above DMSO | activity score, % at 12 µM | actives 0.02% (n = 300,000) | AID 1875, 2009;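 active means lowest replicate activity score at least 50, where 100 means six control SD above control mean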;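 further: yeast exposed to compound for 9 h at 30 °C; higher score means more reporter readthrough which indicates perturbed polyadenylation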
dFosB act-1: activators of delta FosB homodimer, primary screen, biochemical, fluorescence polarization, TAMRA-CDK5 oligo, single point. actives 0.99% (n = 340,000). activation, % at 25 µM. AID 493131, 2011. purified delta FosB; percent of positive-control signal above neutral wells;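 active means mean activation above about 17%, with every replicate also reaching it, limit read from the data, passing the limit was not always enough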
Target sequence (P13346 whole entry, looked up): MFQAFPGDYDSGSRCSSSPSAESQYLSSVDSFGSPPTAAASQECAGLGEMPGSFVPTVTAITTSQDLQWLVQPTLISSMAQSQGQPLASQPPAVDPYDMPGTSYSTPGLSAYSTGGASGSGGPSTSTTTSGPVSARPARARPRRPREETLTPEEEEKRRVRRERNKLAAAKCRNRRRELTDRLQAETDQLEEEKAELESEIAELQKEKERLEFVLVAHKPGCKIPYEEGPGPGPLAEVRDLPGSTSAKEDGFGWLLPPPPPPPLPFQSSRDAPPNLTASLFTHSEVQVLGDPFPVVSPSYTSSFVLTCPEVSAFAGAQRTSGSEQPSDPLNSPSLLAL
NLRP3 yeast inh: NALP3 inflammasome inhibitors in reconstituted yeast, primary screen, luminescence, uHTS; inhibition, % at 10 µM; actives 0.39% (n = 330,000); AID 2825, 2010; Yeast reconstituted NLRP3/ASC/caspase-1, beta-gal luminescence, 24 h;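 active means inhibition of 50% or more; inactive means inhibition below 50%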;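 further: plate controls were induced DMSO wells for no effect and uninduced yeast grown without galactose for full effect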
ZTA DNA inh: ZTA (EBV) inhibition in EBNA-1 counter-screen | P03206 | ZTA-DNA binding, fluorescence polarization | inhibition, % at 11 µM | actives 0.15% (n = 320,000); in the data active means inhibition above about 33%
Target sequence (P03206 whole entry, looked up): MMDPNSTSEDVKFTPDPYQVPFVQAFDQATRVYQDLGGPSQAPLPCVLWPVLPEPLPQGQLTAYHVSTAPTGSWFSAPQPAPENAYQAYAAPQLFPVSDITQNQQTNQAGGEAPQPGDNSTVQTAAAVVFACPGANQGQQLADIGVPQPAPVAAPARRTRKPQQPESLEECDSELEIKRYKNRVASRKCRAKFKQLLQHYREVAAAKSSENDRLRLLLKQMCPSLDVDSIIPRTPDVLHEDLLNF
NALP1 inh: NALP1 inflammasome inhibitors in reconstituted yeast, colorimetric, S. cerevisiae, triplicate retest; AID 2071, 2009; actives 0.61% (n = 280,000); inhibition, % at 10 µM; S. cerevisiae NALP1/ASC/caspase-1 growth, X-gal OD620, 72 h; in the data active means inhibition mostly above about 24%, no sharp cut-off; inactive means mostly below about 32%
EBNA-1 confirm: EBNA-1 DNA-binding inhibitors, retest, confirmation, biochemical, fluorescence polarization, triplicate; shares compounds with EBNA-1 inh; Recombinant EBNA-1 DBD, Cy5-DNA fluorescence polarization; inhibition, % at 14.8 µM; actives 35% (n = 830); AID 2292, 2010;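 active means mean inhibition across replicates above a set limit taken from the earlier primary screen, cut at about 28% in these data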;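 further: plate controls were EBNA-1 protein with DMSO for no effect and wells lacking EBNA-1 for full effect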
ZTA counter trip: EBV Zta DNA binding inhibitors, counter-screen for EBNA-1 inhibitor project, biochemical, fluorescence polarization, triplicate; shares compounds with EBNA-1 inh; Zta-ZRE DNA binding, Cy5 fluorescence polarization; inhibition, % at 11.1 µM; 830 tested, under 10 active; AID 2328, 2010;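 active means mean inhibition over triplicates above a set limit taken from the primary EBNA-1 screen, cut at about 37% in these data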;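 further: purified full length Zta protein with Cy5 labeled ZRE DNA probe; 0% = Zta with DMSO and 100% = wells lacking Zta protein; inhibitors lower polarization by freeing the labeled DNA probe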
dFosB act-2: activators of mouse delta FosB DNA binding, confirmation, biochemical, fluorescence polarization, TAMRA-CDK5 oligo, cherry-picked samples. shares compounds with dFosB act-1. purified delta FosB; normalised: neutral wells 0, positive control 100. activation, % at 24.9 µM. 2,400 tested, under 10 active;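 active means highest replicate activation at or above 34% and every replicate reaching that threshold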;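 further: higher polarization means more probe DNA bound by delta FosB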
* hit, by the source's call.

Results for O=C1COc2ccc(C(=O)COC(=O)c3cc(S(=O)(=O)NCc4ccccc4)ccc3O)cc2N1 ?
EBNA-1 inh: 31.3*; PolyA inh: 1.7; dFosB act-1: 65.9*; NLRP3 yeast inh: -2.7; ZTA DNA inh: 6.3; EBNA-1 confirm: 4.7; ZTA counter trip: -4.2; dFosB act-2: -0.8

Results for CCOC(=O)Nc1ccc2c(COC(=O)CN(C)S(=O)(=O)c3ccc(C)cc3)cc(=O)oc2c1 ?
EBNA-1 inh: 56.1*; PolyA inh: -5.5; dFosB act-1: 36.0*; NLRP3 yeast inh: 16.7; ZTA DNA inh: -0.1; EBNA-1 confirm: 20.3; ZTA counter trip: 20.0; dFosB act-2: 7.5

Results for CC(=O)Nc1ccc(NC(=O)Cc2sc(-c3cccnc3)nc2-c2ccc(C)cc2)cc1 ?
EBNA-1 inh: 54.2*; PolyA inh: -3.1; dFosB act-1: 29.8*; NLRP3 yeast inh: 21.8; ZTA DNA inh: 4.2; NALP1 inh: 7.4; EBNA-1 confirm: 52.0*; ZTA counter trip: 7.3; dFosB act-2: 0.7

What do the screens show for `O=C(CSc1n[nH]c(-c2ccco2)n1)Nc1sc2c(c1C(=O)Nc1ccccc1)CCCC2`?
EBNA-1 inh: 36.3*; PolyA inh: -14.0; dFosB act-1: 25.2*; NLRP3 yeast inh: 13.1; ZTA DNA inh: 19.8; NALP1 inh: 4.0; EBNA-1 confirm: 20.1; ZTA counter trip: 8.3; dFosB act-2: 0.6

How did Nc1cc(=O)[nH]c(SCC(=O)N2CCC(Cc3ccccc3)CC2)n1 do in these assays?
dFosB act-1: -2.9; NLRP3 yeast inh: 18.2; ZTA DNA inh: -9.8

Results for COc1cccc(NC(=O)CN(C)C(=O)c2cc3c(s2)CCC3)c1 ?
EBNA-1 inh: 4.8; PolyA inh: 5.2; NLRP3 yeast inh: 10.0; ZTA DNA inh: -8.7

What do the screens show for `Cc1ccc2oc(C(=O)NCCCN3CCOCC3)c(C)c2c1`?
EBNA-1 inh: 9.3; PolyA inh: 2.5; dFosB act-1: -4.0; NLRP3 yeast inh: 8.9; ZTA DNA inh: 4.3; NALP1 inh: -3.3

How did CCn1cc(C(=O)N[C@H](C(=O)NCCO)C(C)C)c(=O)c2cc3c(cc21)OCO3 do in these assays?
EBNA-1 inh: 3.7; PolyA inh: 18.0; dFosB act-1: 0.1; NLRP3 yeast inh: 15.3; ZTA DNA inh: 5.7; NALP1 inh: -56.4

What do the screens show for `Cc1ccc(Nc2nc(NCC3CCCO3)nc(N)c2[N+](=O)[O-])cc1C` (centres undefined)?
EBNA-1 inh: 122.1*; PolyA inh: -12.3; dFosB act-1: 9.0; NLRP3 yeast inh: 10.8; ZTA DNA inh: 8.4; NALP1 inh: 19.8; EBNA-1 confirm: 109.7*; ZTA counter trip: 16.2

What do the screens show for `CC1CCCCN1C(=O)CN1C(=O)c2ccccc2S1(=O)=O` (centres undefined)?
EBNA-1 inh: -1.5; PolyA inh: 2.9; dFosB act-1: 1.4; NLRP3 yeast inh: -0.5; ZTA DNA inh: -18.0

What do the screens show for `COc1cc(C2C(C#N)=C(N)N(c3sc4c(c3C#N)CCCC4)C3=C2C(=O)CC(C)(C)C3)cc(OC)c1OC` (centres undefined)?
EBNA-1 inh: 108.5*; PolyA inh: -3.8; dFosB act-1: 8.3; NLRP3 yeast inh: 9.0; ZTA DNA inh: 18.5; NALP1 inh: -6.3; EBNA-1 confirm: 36.1*; ZTA counter trip: 0.4

How did N#C/C(=C\c1cn(Cc2ccccc2F)c2ccccc12)C(=O)NCc1ccco1 do in these assays?
EBNA-1 inh: 62.2*; PolyA inh: 10.7; dFosB act-1: 24.3*; NLRP3 yeast inh: 11.4; ZTA DNA inh: 6.1; EBNA-1 confirm: 57.4*; ZTA counter trip: -5.7; dFosB act-2: 3.8

What do the screens show for `O=C(COC(=O)c1ccc([N+](=O)[O-])o1)NCc1ccccc1`?
dFosB act-1: -2.4; NLRP3 yeast inh: 10.8

How did CS(=O)(=O)NNC(=O)c1csc(Cc2c(Cl)sc3ccc(Cl)cc23)n1 do in these assays?
EBNA-1 inh: 39.9*; PolyA inh: 23.2; dFosB act-1: 36.4*; NLRP3 yeast inh: 1.7; ZTA DNA inh: 11.3; EBNA-1 confirm: 41.5*; ZTA counter trip: 6.5; dFosB act-2: -0.7

What do the screens show for `Cc1cccc(NC(=O)c2cc(S(=O)(=O)N3CCc4ccccc43)cn2C)c1C`?
EBNA-1 inh: 27.6*; PolyA inh: 1.5; dFosB act-1: 40.1*; NLRP3 yeast inh: -2.0; ZTA DNA inh: 9.9; NALP1 inh: 4.3; EBNA-1 confirm: 39.1*; ZTA counter trip: -7.5; dFosB act-2: -1.4

What do the screens show for `COC(=O)CSc1ncccc1-c1nc2ccccc2[nH]1`?
EBNA-1 inh: -2.5; PolyA inh: -9.8; dFosB act-1: -8.1; NLRP3 yeast inh: 2.6; ZTA DNA inh: 10.6; NALP1 inh: 3.4

Results for Cc1cc(C)n(/N=C/c2c[nH]c3ccccc23)c(=O)c1C#N ?
EBNA-1 inh: 27.8*; PolyA inh: 0.8; dFosB act-1: 5.5; NLRP3 yeast inh: -9.4; ZTA DNA inh: -1.2; NALP1 inh: 6.3; EBNA-1 confirm: 14.2; ZTA counter trip: -6.9

How did CC1=CC(C)(C)N(C(=O)c2ccccc2)c2ccc(C)cc21 do in these assays?
PolyA inh: -8.3; dFosB act-1: 3.2; NLRP3 yeast inh: 2.4; NALP1 inh: 4.5

How did CCN(C(=O)CCN1C(=O)S/C(=C\c2ccccc2)C1=O)C1CCS(=O)(=O)C1 (centres undefined) do in these assays?
EBNA-1 inh: 16.4; PolyA inh: -4.4; dFosB act-1: -5.4; NLRP3 yeast inh: -6.7; ZTA DNA inh: 11.4; NALP1 inh: 3.0

Results for COC(=O)C(=N/Nc1ccccc1C(=O)OC)/C(C)=N/O ?
EBNA-1 inh: 57.1*; PolyA inh: -101.7; dFosB act-1: -5.2; NLRP3 yeast inh: 11.4; ZTA DNA inh: 8.9; EBNA-1 confirm: 42.4*; ZTA counter trip: -1.8
